Screens from PubChem BioAssay.
TMEM16A inh: inhibitors of mouse TMEM16A calcium-activated chloride channel; actives 1.2% (n = 310,000); HEK293 TMEM16A/YFP iodide influx fluorescence, ionomycin; normalized B-score (activity score, 25-100; higher = stronger inhibition) at 10 µM; AID 588511; Q8BHY3;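 active = ratio plate-corrected score three or more library SD toward inhibition, starting fluorescence score within five deviations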;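 also: score derived from kinetic fluorescence span divided by baseline fluorescence per well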
NR3A LBD binder: NR3A (human) ligand-binding domain modulation; NR3A LBD differential scanning fluorimetry, Tm shift; 0% = protein alone, 100% = glycine-bound protein; AID 1259313; actives 2.5% (n = 340,000); Tm shift relative to glycine control, % at 25 µM;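 active = melting temperature shift of at least 10% of the positive control shift, at one fixed dose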
CRFR2-BP antag: blocks CRF-induced signaling of the CRF-BP/CRF-R2 complex; HEK293 CRF-R2/CRF-BP, CRF-induced calcium fluorescence; actives 0.59% (n = 350,000); inhibition, % at 11.8 µM; AID 588475;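 active = inhibition of the ligand-induced calcium signal above about 50% at the single tested concentration, limit read from the data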
MPTP inh: inhibitors of mitochondrial permeability transition pore; isolated mouse mitochondria, Ca2+ swelling absorbance, 30 min; inhibition, % at 10 µM; actives 1.4% (n = 360,000);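 active = inhibition of 50% or more, scaled per plate between neutral and stimulator controls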;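 also: 0% = DMSO wells given calcium and 100% = 1 mM EGTA wells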
ANO1 activ: activates or potentiates the mouse TMEM16A chloride channel; Q8BHY3; HEK293 TMEM16A/YFP-H148Q/I152L, iodide quench fluorescence; hits give low values; B-score at 10 µM; actives 0.3% (n = 340,000); AID 623877;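 active = fluorescence-ratio B-score plate-corrected deviation score at least 3 library SD below zero, with starting fluorescence score within 5 deviations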;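 also: channel opened by trigger with iodide after compound preincubation; score built on the fluorescence ratio of max minus min over baseline; more negative score means more quench and so TMEM16A activation or potentiation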
CRFBP-R2 agonist: CRF-BP/CRF-R2 complex agonism | AID 588473 | activation, % at 13.2 µM | actives 0.46% (n = 350,000) | HEK293 CRF-R2/CRF-BP, calcium dye fluorescence (FLIPR); percent of saturating CRF peptide response;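 active = activation of at least 50%, plus an integration ratio under a set limit after plate pattern correction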;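 also: plate controls were neutral control wells without compound for no effect and CRF at EC100 for full effect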
TMEM16A reconf: TMEM16A (mouse) chloride channel inhibition, re-confirmation | shares compounds with TMEM16A inh | HEK293 TMEM16A/YFP-H148Q, iodide quench fluorescence; ionomycin added to raise cell calcium | inhibition, % at 10 µM | actives 39% (n = 2,300) | AID 652189;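 active = mean duplicate percent inhibition, scaled so buffer wells are 0 and the reference blocker 100, over three buffer SD above buffer mean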
HEK293 Ca mobil: counter-screen for TMEM16A inhibitors: effect on calcium mobilization | calcium response (% of ionomycin), % at 10 µM | actives 2% (n = 2,300) | TMEM16A/YFP HEK293, Fluo4 calcium mobilization | shares compounds with TMEM16A inh;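 active = duplicate-averaged calcium signal over 20% of the ionomycin maximum, relative to buffer baseline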;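 also: each well's signal is peak minus trough fluorescence divided by its pre-addition baseline; 0% = buffer wells and 100% = ionomycin wells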
YFP-HEK293 quench: counter-screen for TMEM16A inhibitors: effect in parental YFP-HEK293 cells; shares compounds with TMEM16A inh; iodide YFP quench, ionomycin; YFP ratio F(max-min)/F0 at 10 µM; 2,300 tested, under 10 active; AID 652233;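 active = yellow fluorescent protein signal ratio exceeding the buffer control mean by over 5 SD of those controls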;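 also: ratio is mean of duplicate wells from kinetic YFP trace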
ClC-1 rat inh: blocks the rat ClC-1 voltage-dependent chloride channel. ratio percent, % at 10 µM. AID 652236. shares compounds with TMEM16A inh. CHO ClC-1-YFP, iodide influx fluorescence quench; iodide control reads 0, buffer control 100. 2,300 tested, under 10 active;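 active = duplicate-mean ratio percent above the mean of iodide-only control wells, which defines zero, plus 5 of their SD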;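 also: higher percent means stronger block of ClC-1 iodide influx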
Target sequence (P35524 whole entry, looked up): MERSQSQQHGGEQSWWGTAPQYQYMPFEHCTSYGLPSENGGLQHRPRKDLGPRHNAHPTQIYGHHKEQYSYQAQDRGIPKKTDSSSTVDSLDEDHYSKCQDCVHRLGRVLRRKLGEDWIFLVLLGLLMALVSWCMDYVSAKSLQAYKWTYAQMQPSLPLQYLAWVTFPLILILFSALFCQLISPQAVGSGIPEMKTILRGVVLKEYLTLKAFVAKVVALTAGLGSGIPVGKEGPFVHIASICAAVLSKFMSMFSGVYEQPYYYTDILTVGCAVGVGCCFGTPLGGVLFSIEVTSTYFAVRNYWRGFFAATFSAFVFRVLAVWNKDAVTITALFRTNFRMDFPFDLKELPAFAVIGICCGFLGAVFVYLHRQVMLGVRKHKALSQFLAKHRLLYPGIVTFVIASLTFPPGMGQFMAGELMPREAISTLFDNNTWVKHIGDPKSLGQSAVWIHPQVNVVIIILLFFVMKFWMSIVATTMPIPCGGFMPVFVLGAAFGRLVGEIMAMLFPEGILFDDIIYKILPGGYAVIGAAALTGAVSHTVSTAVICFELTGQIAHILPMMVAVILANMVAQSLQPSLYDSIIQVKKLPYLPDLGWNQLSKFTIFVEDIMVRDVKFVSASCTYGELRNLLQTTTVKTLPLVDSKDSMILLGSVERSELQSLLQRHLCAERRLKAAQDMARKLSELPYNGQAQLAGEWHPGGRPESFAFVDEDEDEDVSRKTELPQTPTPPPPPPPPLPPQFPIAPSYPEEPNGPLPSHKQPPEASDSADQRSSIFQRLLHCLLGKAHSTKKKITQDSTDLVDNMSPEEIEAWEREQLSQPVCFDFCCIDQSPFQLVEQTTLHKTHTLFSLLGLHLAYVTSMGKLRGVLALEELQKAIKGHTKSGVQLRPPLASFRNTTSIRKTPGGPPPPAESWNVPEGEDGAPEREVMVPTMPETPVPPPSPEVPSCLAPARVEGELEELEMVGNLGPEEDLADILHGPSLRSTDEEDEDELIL
An asterisk follows results filed as active. Sampled rows, rich in hits. Any-hit rate of the full collection: about 5.1%.

CN=C1S/C(=C\c2ccc(O)c(Br)c2)C(=O)N1C was read as TMEM16A inh 25*, NR3A LBD binder 0, CRFR2-BP antag 23, MPTP inh 2, ANO1 activ inactive, CRFBP-R2 agonist 5, TMEM16A reconf inactive, HEK293 Ca mobil inactive, YFP-HEK293 quench -1 and ClC-1 rat inh -10.
Screening Cc1ccnc(NC(=S)N2CCN(c3cccc(C(F)(F)F)c3)CC2)c1 returned TMEM16A inh 25*, NR3A LBD binder 0, CRFR2-BP antag -42, MPTP inh 1, ANO1 activ inactive, CRFBP-R2 agonist 0, TMEM16A reconf 18%*, HEK293 Ca mobil inactive, YFP-HEK293 quench -1.1 and ClC-1 rat inh -12.
COc1ccc(NC(=O)c2sc3nc(Cc4ccccc4)cc(C(F)(F)F)c3c2N)cc1OC was read as TMEM16A inh inactive, NR3A LBD binder -1, CRFR2-BP antag -36, MPTP inh -1, ANO1 activ inactive and CRFBP-R2 agonist 5.
For COc1ccc(N(CC(=O)NC2CCCC2)C(=O)Cn2nnc(-c3ccc(C)cc3)n2)cc1OC the results were TMEM16A inh inactive, NR3A LBD binder 1, CRFR2-BP antag 8, MPTP inh -1, ANO1 activ inactive and CRFBP-R2 agonist -1.
CCn1c(=O)n(CC)c2cc(S(=O)(=O)N3CCC(c4ccccc4)CC3)ccc21 was read as TMEM16A inh 100*, NR3A LBD binder 7, CRFR2-BP antag 6, MPTP inh 3, ANO1 activ inactive, CRFBP-R2 agonist 0, TMEM16A reconf inactive, HEK293 Ca mobil inactive, YFP-HEK293 quench -1.2 and ClC-1 rat inh -24.
Cc1cc(C(=O)CSc2ccc(F)cc2)cc(C)c1OC(=S)N(C)C was read as TMEM16A inh 100*, NR3A LBD binder 0, CRFR2-BP antag 14, MPTP inh 1, ANO1 activ inactive, CRFBP-R2 agonist 7, TMEM16A reconf inactive, HEK293 Ca mobil inactive, YFP-HEK293 quench -1.4 and ClC-1 rat inh -8.
Cc1ccc(NC(=O)C(C)OC(=O)c2nc(Cl)ccc2Cl)cc1S(=O)(=O)N1CCOCC1 (configuration not stated) was read as NR3A LBD binder -1, CRFR2-BP antag 5, MPTP inh -1, ANO1 activ inactive and CRFBP-R2 agonist 0.
Screening CC(C)CCC(CCNCc1ccccn1)c1ccc(Cl)cc1 (configuration not stated) returned TMEM16A inh inactive, NR3A LBD binder -2, CRFR2-BP antag -17, MPTP inh 2, ANO1 activ inactive and CRFBP-R2 agonist 1.
`O=C1NC[C@H](CCCCN2CCN(CCc3ccccc3)C(=O)C2=O)N(Cc2ccccc2)C1=O` gave MPTP inh -2.
For COc1cccc(C(NC(C)=O)c2nc(-c3ccccc3C)cs2)c1 (configuration not stated) the results were MPTP inh 0.
Cc1noc(C)c1COC(=O)c1cccc(S(=O)(=O)N2c3ccccc3CC2C)c1 (configuration not stated) was read as TMEM16A inh 100*, NR3A LBD binder 1, CRFR2-BP antag 56*, MPTP inh 39, ANO1 activ inactive, CRFBP-R2 agonist 18, TMEM16A reconf 25%*, HEK293 Ca mobil inactive, YFP-HEK293 quench -1 and ClC-1 rat inh -18.
O=C(Cn1nnc2c(cnn2-c2ccc(F)cc2)c1=O)OC1CCCCC1 was read as TMEM16A inh 100*, NR3A LBD binder 0, CRFR2-BP antag -7, MPTP inh 2, ANO1 activ inactive, CRFBP-R2 agonist 0, TMEM16A reconf inactive, HEK293 Ca mobil inactive, YFP-HEK293 quench -1.2 and ClC-1 rat inh -10.
Screening N#CC(C#N)=c1ccc2c(c1)N1C3=C(CCCC3)CC3CCCCC31N=2 (configuration not stated) returned TMEM16A inh 25*, NR3A LBD binder -5, CRFR2-BP antag -14, MPTP inh 12, ANO1 activ inactive, CRFBP-R2 agonist -1, TMEM16A reconf inactive, HEK293 Ca mobil inactive, YFP-HEK293 quench -0.85 and ClC-1 rat inh -1.
Screening CN(C)CCC(Oc1ccccc1OCc1ccccc1)c1ccccc1 (configuration not stated) returned TMEM16A inh inactive, NR3A LBD binder -1, CRFR2-BP antag 1, MPTP inh 0, ANO1 activ inactive and CRFBP-R2 agonist 1.
Screening CC(=O)Oc1ccc(-c2cccc(C(=O)NCC(=O)O)c2)cc1 returned TMEM16A inh 25*, NR3A LBD binder 2, CRFR2-BP antag -2, MPTP inh -1, ANO1 activ inactive, CRFBP-R2 agonist 1, TMEM16A reconf inactive, HEK293 Ca mobil inactive, YFP-HEK293 quench -1.1 and ClC-1 rat inh -6.
`N#Cc1ccc(NC(=O)CSc2nc3[nH]c(=O)cc(O)c3s2)cc1` gave NR3A LBD binder -2, CRFR2-BP antag 1, MPTP inh 0, ANO1 activ inactive and CRFBP-R2 agonist 0.
For O=C(CN(c1ccc(F)cc1)S(=O)(=O)c1ccccc1)NC1CCCCCC1 the results were TMEM16A inh inactive, NR3A LBD binder -1, CRFR2-BP antag 7, MPTP inh -1, ANO1 activ inactive and CRFBP-R2 agonist 0.
For Cc1ccccc1Nc1nc(N)nc(COC(=O)c2ccccc2)n1 the results were TMEM16A inh inactive, NR3A LBD binder 0, CRFR2-BP antag -3, MPTP inh -1, ANO1 activ inactive and CRFBP-R2 agonist 0.
For CCn1c(=NC(=O)c2ccc(N3C(=O)CCC3=O)cc2)sc2c(OC)ccc(OC)c21 the results were TMEM16A inh inactive, NR3A LBD binder -4, CRFR2-BP antag -22, MPTP inh -3, ANO1 activ inactive and CRFBP-R2 agonist -3.
